# The entries come from a sample that favours hits as a whole.
# MBNL1 CUG block: qHTS Assay for Inhibitors of MBNL1-poly(CUG) RNA binding; actives 0.036% (n = 280,000); AID 2675, 2010; TR-FRET MBNL1-His/biotin-(CUG)12 binding, 665/545 ratio; Potency, µM (series often up to 57.5 µM), for inactives: at the highest dose activity change, negative = inhibition, hits mostly inhibitors; Muscleblind-like protein 1 (Homo sapiens), Q9NR56; active = well fitted inhibition curve with a large enough effect in the signal ratio, with a control signal flat, not every such curve was filed as active; inconclusive = small, poorly fitted or top-dose-only effect, or effect the other way, or a change in a side signal; inactive = no such curve, though single readings can be large or run the other way; the % refers to the signal ratio; also: potency is read from the fitted curve at half-maximal effect; % is scaled to controls: 0 for no effect and ±100 for the full control effect
#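 TR-FRET readout: Ex 340 nm, 665/545 nm emission ratio, normalized to buffer-only (basal) and MBNL1-(CUG)12 controls. Complex of MBNL1-His with Biotin-(CUG)12, compounds 92 nM–58 uM, incubated 60 min at room temperature.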
# CBFb-RUNX1 inh: qHTS Assay for Compounds Blocking the Interaction Between CBF-beta and RUNX1 for the Treatment of Acute Myeloid Leukemia; Runt-related transcription factor 1 (Homo sapiens) + Core-binding factor subunit beta …; AlphaScreen CBFb-His/RUNX1-biotin binding, biochemical; Potency, µM (doses to about 59.8 µM), inactives show top-dose activity, negative = inhibition, actives largely listed as inhibitors; 230,000 tested, under 10 active; AID 1477, 2009; also: % of control where 0% means no effect
#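 AlphaScreen proximity signal reports loss of binding between His-tagged CBF-beta and biotin-labelled RUNX1, each at 30 nM. Proteins are pre-associated for 20 minutes, compounds added for 15 minutes, then beads for 90 minutes, all at ambient temperature.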
# Menin MLL FP TR: qHTS Assay for Inhibitors Targeting the Menin-MLL Interaction in MLL Related Leukemias: Competition With Texas Red Labeled MLL-derived Mutant Peptide | actives 0.23% (n = 270,000) | Menin + Texas Red MLL mutant peptide, fluorescence polarization | O00255 | AID 1768, 2009 | Potency, µM (series often up to 61.6 µM), for the others: at the top dose FP activity change, negative = inhibition, usual class: inhibitors; active = well fitted inhibition curve with a large enough effect in the polarisation, with a control signal flat, not every such curve was filed as active; inconclusive = small, poorly fitted or top-dose-only effect, or effect the other way, or a change in a side signal; inactive = no such curve, though single readings can be large or run the other way; the % refers to the polarisation; also: potency is read from the fitted curve at half-maximal effect; % of control where 0% means no effect
# Target sequence (O00255 whole entry, looked up): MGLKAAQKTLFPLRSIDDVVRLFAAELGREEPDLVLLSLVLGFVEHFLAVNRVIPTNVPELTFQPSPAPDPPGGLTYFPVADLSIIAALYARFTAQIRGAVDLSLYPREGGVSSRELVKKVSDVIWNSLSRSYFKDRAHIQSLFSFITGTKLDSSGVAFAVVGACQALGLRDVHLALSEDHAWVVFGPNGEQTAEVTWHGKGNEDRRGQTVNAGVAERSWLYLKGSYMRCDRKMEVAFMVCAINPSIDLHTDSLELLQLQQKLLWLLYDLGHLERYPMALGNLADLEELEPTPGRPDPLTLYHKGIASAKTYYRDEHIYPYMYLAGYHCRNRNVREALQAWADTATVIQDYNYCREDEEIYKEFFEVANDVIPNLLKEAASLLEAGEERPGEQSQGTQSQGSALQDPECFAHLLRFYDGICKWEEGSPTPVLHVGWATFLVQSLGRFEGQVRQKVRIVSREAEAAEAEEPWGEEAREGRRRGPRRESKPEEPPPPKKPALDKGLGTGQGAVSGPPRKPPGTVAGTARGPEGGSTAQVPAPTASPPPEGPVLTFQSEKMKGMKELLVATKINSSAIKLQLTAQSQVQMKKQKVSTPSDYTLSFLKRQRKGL
# CXXC DNA block: qHTS Fluorescence Polarization Assay for Inhibitors of MLL CXXC domain - DNA interaction; Histone-lysine N-methyltransferase 2A (Homo sapiens), Q03164; MLL-CXXC / FITC-HOXA9 DNA fluorescence polarization; Potency, µM (doses to about 115 µM), for inactives: at the highest dose activity change, negative = inhibition, hits mostly inhibitors; actives 0.037% (n = 290,000); active = well fitted inhibition curve with a large enough effect in the polarisation, with a control signal flat, not every such curve was filed as active; inconclusive = small, poorly fitted or top-dose-only effect, or effect the other way, or a change in a side signal; inactive = no such curve, though single readings can be large or run the other way; the % refers to the polarisation; also: potency is read from the fitted curve at half-maximal effect
#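 Fluorescence polarization: 7 uM MLL-CXXC (stock) preincubated 5 min with compounds, then 50 nM fluorescein-HOX-A9 DNA (stock) added; 30 min ambient. Buffer 50 mM Tris-HCl pH 7.5, 50 mM NaCl, 1 mM DTT, 0.05% BSA.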
# Menin MLL FP FL: qHTS Assay for Inhibitors Targeting the Menin-MLL Interaction in MLL Related Leukemias: Competition With Fluorescein Labeled MLL-derived Peptide; AID 1766, 2009; Fluorescence polarization, fluorescein-MLL peptide displacement from menin; FP activity change, % at 61.4 µM; 290,000 tested, under 10 active; active = well fitted curve in the direction sought with a large enough effect in the polarisation, not every such curve was filed as active; inconclusive = small, poorly fitted or top-dose-only effect, or effect the other way, or a change in a side signal; inactive = no such curve, though single readings can be large or run the other way; the % refers to the polarisation; also: % of control where 0% means no effect
# MLL CXXC FP-Fl: qHTS Fluorescence Polarization (FP) Assay for Inhibitors of MLL CXXC domain - DNA interaction: Fluorescein FP | shares compounds with CXXC DNA block | MLL CXXC-DNA binding, fluorescein FP | Potency, µM (series often up to 345 µM), inactives show at the top dose activity change, negative = inhibition, usual class: inhibitors | actives 70% (n = 200); also: potency is read from the fitted curve at half-maximal effect; nearly all actives have a fitted effect of over 80% in size
# MLL CXXC TxRed: qHTS Fluorescence Polarization (FP) Assay for Inhibitors of MLL CXXC domain - DNA interaction: Texas Red FP | shares compounds with CXXC DNA block | MLL CXXC-DNA binding, Texas Red fluorescence polarization | Potency, µM (doses to about 345 µM), inactives show at the top dose activity change, negative = inhibition, hits mostly inhibitors | actives 40% (n = 200); also: potency is read from the fitted curve at half-maximal effect; % is scaled to controls: 0 for no effect and ±100 for the full control effect; nearly all actives have a fitted effect of over 75% in size
# MLL CXXC TRF: qHTS Fluorescence Polarization (FP) Assay for Inhibitors of MLL CXXC domain - DNA interaction: HTRF Assay; AID 624162, 2012; shares compounds with CXXC DNA block; actives 30% (n = 210); MLL CXXC-DNA binding, HTRF, biochemical; Potency, µM (highest dose often 172 µM), inactives show top-dose activity change, negative = inhibition, usual class: inhibitors; also: % is scaled to controls: 0 for no effect and ±100 for the full control effect; nearly all actives have a fitted effect of over 80% in size
# * marks the source's active call; other numbers are inactive results; ? = inconclusive; · = no result shown; [ ] = dose if it differs, or a comment. Unless noted, calls follow the shape of the dose curve; as a rule, active = well fitted curve in the direction sought with a large enough effect; inconclusive = small, poorly fitted or top-dose-only effect, or another doubt; inactive = no such curve, though single readings can be large; an effect the other way counts as inactive or inconclusive.
SMILES,MBNL1 CUG block,CBFb-RUNX1 inh,Menin MLL FP TR,CXXC DNA block,Menin MLL FP FL,MLL CXXC FP-Fl,MLL CXXC TxRed,MLL CXXC TRF
COc1ccc(C=C2C(=O)c3ccccc3C2=O)cc1O,?,-21%,?,?,21,·,·,·
COC(=O)[C@H](C)NC(=O)NC(C)CCc1ccccc1 (some centres undefined),2%,10%,·,7%,-1,·,·,·
Cc1nc(N=Nc2cc(S(=O)(=O)O)c3cc([N+](=O)[O-])cc(S(=O)(=O)O)c3c2)c(COP(=O)(O)O)c(C=O)c1O,?,-25%[21.7 µM],?,32µM*,3,18µM*,36µM*,15µM*
COc1cccc2c1C(=O)c1c(O)c3c(c(O)c1C2=O)C[C@@](O)(C(C)=O)C[C@@H]3O[C@H]1C[C@H](N)[C@H](O)[C@H](C)O1,?,?,?,10µM*,?,5.6µM*,11µM*,376%
COc1cc(C=C2C(=O)c3ccccc3C2=O)cc(OC)c1OC,12%,-11%,14%,35µM*,?,45µM*,142µM*,97µM*
CCN(CC)CCN1C(=O)c2cccc3cc(N)cc(c23)C1=O,?,-5%,1%,35µM*,?,89µM*,?,97%
COc1ccc(-n2nc(C(=O)NCC(=O)NCc3ccc(F)cc3)c3ccccc3c2=O)cc1,?,·,29%,2%,-7,·,·,·
CC(=O)OCCn1c2nc(=O)[nH]c(=O)c-2nc2cc(C)c(C)cc21,?,15%,-2%,?,?,1.8µM*,2%,14%
CCCC(=O)OC[C@@H](OC(=O)CCC)[C@@H](OC(=O)CCC)[C@H](Cn1c2nc(=O)[nH]c(=O)c-2nc2cc(C)c(C)cc21)OC(=O)CCC,·,·,-21%,?,?,14µM*,?,23%
CC(C)OC(=O)CC(=O)c1sc2nc3c(cc2c1N)CN(C)CC3,?,10%,-15%,13µM*,?,45µM*,?,?
Cc1cc2nc3c(=O)[nH]c(=O)nc-3n(CC(O)C(O)C(O)CO)c2cc1C (centres undefined),·,-2%,-2%,·,?,·,·,·
O=C(O)CCN1C(=O)/C(=C\c2cccc(OCC(=O)Nc3ccc(Cl)cc3)c2)SC1=S,3%,-11%,·,?,14,?,142µM*,-61%
CC(=O)Nc1ccc(O)c(-c2nc3ccccc3s2)c1,?,-1%,?,3%,-3,·,·,·
N#C/C(=C\c1cccs1)C(=O)c1ccccc1,16%,10%,·,?,1,3%,113µM*,-14%
Oc1ccccc1/C=N/Nc1nccnc1Cl,17%,·,3%,?,0,·,·,·
Cc1ccc(S(=O)(=O)N2CCN(Cc3ccco3)CC2)c(C)c1,-16%,·,·,-14%,·,·,·,·
COc1cc(/C=N/NC(=O)c2cc(-c3cccn3C)n[nH]2)cc(OC)c1OC,11%,-11%,16%,0%,6,·,·,·
CC(=O)OCCCN1C(=O)c2cccc3cc(Br)cc(c23)C1=O,?,·,-22%,-6%,-1,·,·,·
COc1cc(C=C2C(=O)c3ccccc3C2=O)ccc1O,·,-3%,·,?,13,28µM*,?,51%
Cc1oc(-c2cccs2)nc1CN1CCN(C2CCCC2)C(CCO)C1 (centres undefined),-3%,11%,1%,15%,1,·,·,·
COc1ccccc1NC(=O)CSc1c2c(nc3ccccc13)CCC2,·,-1%,-1%,5%,0,·,·,·
CCOc1ccc(-n2c(=O)c3ccccc3c3ccccc3c2=O)cc1,-13%,0%,·,3%,0,·,·,·
N#C/C(=C\c1ccc(C#N)cc1)C(=O)c1ccccc1,-4%,-1%,17%,?,1,·,·,·
Nc1cc2c3c(cccc3c1)C(=O)N(CCN1CCCC1)C2=O,?,-6%,-17%,7.9µM*,?,142µM*,?,87%
CC(=O)[C@]1(O)Cc2c(O)c3c(c(O)c2[C@@H](O[C@H]2C[C@H](N)[C@H](O)[C@H](C)O2)C1)C(=O)c1ccccc1C3=O,?,1%,?,?,?,2µM*,100µM*,117%

# Source: PubChem
